TWEAK-Fn14 inh: inhibitors of TWEAK-Fn14 interaction signaling. TWEAK-stimulated Fn14 reporter cells, luciferase luminescence, 8 h. inhibition, % at 10 µM. hit rate 2% among 360,000; in the data active = inhibition above about 50%
TROY signal inh: TROY signaling inhibition. inhibition, % at 10 µM. AID 1347056. Q293 LMP1-TROYcd NF-kB luciferase reporter, 4 h. hit rate 0.98% among 360,000;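 active = compounds whose plate-normalised and pattern-corrected inhibition of the luciferase reporter signal at the single screening dose is 50% or more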
EWS-Fli inh: blocks EWS/Fli oncoprotein-driven transcription | hit rate 0.67% among 350,000 | inhibition, % at 12.6 µM | A673 NR0B1-luciferase reporter, viability-normalised;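 active = mean inhibition of at least 50% after viability correction, with every replicate also passing that limit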;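 also: firefly luciferase signal divided by Alamar Blue viability fluorescence both relative to DMSO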
PAX8 inh HTS: inhibitors of PAX8 transcriptional activity in RMG-I cells; RMG-I TPO-luciferase reporter, SteadyGlo, 24 h; inhibition, % at 12.6 µM; hit rate 1.2% among 360,000;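 active = mean replicate inhibition at least 60% with every replicate also reaching 60%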;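 also: luciferase light reporting Pax8 driven TPO promoter activity; plate controls were median of neutral control wells for no effect and mitoxantrone controls for full effect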
LGR2 antag: blocks bursicon-induced cAMP signaling via Drosophila LGR2. HEK293 LGR2, CRE-luciferase, bursicon-stimulated, 4 h. inhibition, % at 9.99 µM. hit rate 0.35% among 380,000;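 active = drop in luminescence signal, shown as inhibition above about 50% in the replicate tests, limit read from the data, passing the limit was not always enough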;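 also: agonist challenge used bursicon conditioned medium at about half maximal strength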
An asterisk follows results filed as active; u = inconclusive; x = no result shown. The list is not random: actives were taken first. Their share in the collection is about 2.8%.

SMILES	TWEAK-Fn14 inh	TROY signal inh	EWS-Fli inh	PAX8 inh HTS	LGR2 antag
Cc1cc(C(=O)Cn2nc(C(=O)O)c3ccccc3c2=O)c(C)n1-c1ccccc1	35	70*	0	-38	-49
CO[C@H]1CN(C)C(=O)c2cc(NC(=O)c3ccc(-c4ccccc4)cc3)ccc2OC[C@@H](C)NC[C@@H]1C	x	x	2	112*	22
CC(C)(C)c1ccc(C(=O)NC(=S)Nc2sc3c(c2C#N)CCC3)cc1	-49	19	x	-24	27
CCCNC(=O)N(C)C[C@@H]1Oc2cc(C#CC3CC3)ccc2S(=O)(=O)N([C@H](C)CO)C[C@@H]1C	x	x	-6	x	-12
O=C(Nc1ccc(S(=O)(=O)NC2=NCCCCC2)cc1)c1ccc(Cl)c([N+](=O)[O-])c1	12	14	27	15	8
C/C(=N\Nc1ccc2nncn2n1)c1ccccn1	-19	-10	35	63*	-1
C[C@@H]1CN([C@H](C)CO)C(=O)CCCn2cc(nn2)CO[C@H]1CN(C)C	x	x	-6	x	-9
COc1ccc(C=CC(=O)c2ccc(OC)c(OC)c2)cc1O	-9	4	21	4	-37
O=C(Cn1ncc(N2CCOCC2)c(Cl)c1=O)c1ccc(Cl)cc1	-9	-23	-23	-22	3
C[C@@H]1CN([C@@H](C)CO)C(=O)CCCn2cc(nn2)CO[C@@H]1CN(C)S(C)(=O)=O	x	x	2	x	4
CC(C)(C)NCC(=Cc1ccccc1)C(=O)c1ccccc1	99*	21	57*	74*	72*
CN(CC(=O)NCCCN1CCOCC1)S(=O)(=O)c1ccc(Br)cc1	63*	x	x	x	x
CCC(C)Nc1nc(N)c([N+](=O)[O-])c(N2CCCCCC2)n1 (stereo unspecified)	17	18	14	77*	-6
O=C(C[C@@H]1C[C@@H]2c3cc(NS(=O)(=O)c4ccc(F)cc4)ccc3O[C@@H]2[C@@H](CO)O1)NCc1ccc(Oc2ccccc2)cc1	x	x	36	106*	46
CCN1c2ccccc2N(C)C1(C)c1ccccc1 (stereo unspecified)	20	10	x	x	x
CCn1c(C)nc2cc(C(=O)OC(C(F)(F)C(F)F)C(F)(F)C(F)F)ccc21	1	57*	x	x	x
C[C@@H]1CCCCO[C@H](CN(C)C(=O)Nc2ccccc2)[C@H](C)CN([C@H](C)CO)C(=O)c2cc(NC(=O)CCC(F)(F)F)ccc2O1	x	x	2	-23	-8
CCCc1nn(C)c(C(=O)Nc2cccc(Cl)c2)c1Cl	78*	70*	x	-87	-5
O=C(/C=C/Nc1cccc(F)c1)c1ccco1	-15	-18	x	x	x
O=C(c1cccnc1)N1CC[C@@H]2[C@H]1c1cc(C#Cc3cccnc3)ccc1N[C@@H]2CO	x	x	-5	-29	-17
COc1ccc(/C=N/NC(=O)c2cccc(NC(C)=O)c2)c(OC)c1	3	-1	4	17	34
COc1ccc(C(=O)Nn2c(C)nc3ccccc3c2=O)cc1Br	5	-29	-5	26	0
C[C@@H]1CN([C@H](C)CO)C(=O)c2cccc(NS(=O)(=O)c3ccccc3)c2O[C@@H]1CN(C)Cc1ccc(C(F)(F)F)cc1	x	x	6	11	-2
Cc1cccc(C)c1OCC(=O)NNC(=O)c1ccoc1C	51*	x	x	x	x
COc1ccc(Nc2oc(COc3cccc(C)c3)nc2C#N)cc1	68*	-64	x	-140	x
SMILES	TWEAK-Fn14 inh	TROY signal inh	EWS-Fli inh	PAX8 inh HTS	LGR2 antag
O=[N+]([O-])c1ccc(-c2nc(C(Cl)Cl)c3ccccc3n2)cc1	-36	34	67*	3	41
C[C@H](CO)N1C[C@H](C)[C@@H](CN(C)C)Oc2ccc(NC(=O)CCN3CCOCC3)cc2C1=O	x	x	-8	4	-12
O=C(c1ccccc1F)N1CC(=O)N2[C@H](C1)[C@@H](c1ccc(-c3ccccc3)cc1)[C@@H]2CO	x	x	3	10	14
CC(=O)N1CCc2c(sc(NC(=O)C3COc4ccccc4O3)c2C(N)=O)C1 (stereo unspecified)	-15	-14	-36	-51	10
COCC(=O)N1CC(=O)N2[C@H](CO)[C@@H](c3ccc(C#CC(C)C)cc3)[C@H]2C1	x	x	-5	7	6
COC(=O)c1sc2nc(C)nc(SCC(=O)Nc3sccc3C(N)=O)c2c1C	60*	49	11	27	13
CC(=O)C(=Cc1ccc(Cl)cc1)C(=O)c1ccccc1	95*	19	11	11	16
C/C=C/c1ccc2c(c1)[C@@H]1[C@@H](CCN1C(=O)Cc1cccnc1)[C@H](CO)N2C	x	x	-19	1	5
CNC(=O)COC(=O)c1cc(F)c(F)cc1Cl	87*	0	x	x	x
CO[C@H]1CC[C@H]2CCN(C)C(=O)[C@H](C)[C@@H](OC)CN(C)C(=O)c3cccc(C#N)c3OC[C@@H]1O2	x	x	-3	-9	5
O=C(Nc1ccc(Cl)cc1)Nc1nnc(-c2ccncc2)s1	81*	41	x	2	u
O=S(=O)(Nc1ccccc1)c1ccc(-c2cnc(C3CC3)o2)cc1	26	19	x	36	12
COc1cc(/C=N/Nc2nc(Nc3ccccc3)nc(-n3nc(C)cc3C)n2)cc(OC)c1OC	45	-2	2	80*	-9
O=C1c2ccccc2S(=O)(=O)c2cc(N3CCOCC3)ccc21	71*	44	9	-1	u
O=C(NC(NC(=S)Nc1ccccc1Cl)C(Cl)(Cl)Cl)c1cccc(Cl)c1 (stereo unspecified)	76*	36	x	x	43
C=CCC[C@@H](Cc1ccc(F)cc1)C(=O)OC[C@H](Cc1c[nH]c2ccccc12)NC(=O)[C@H](CC=C)CC(=O)NCCO	32	17	7	27	18
Cc1c(OC(C)C(=O)O)ccc2c3c(c(=O)oc12)CCCC3 (stereo unspecified)	56*	-6	7	-37	4
COc1ccc2nc(Nc3nc(CSc4nc5ccccc5[nH]4)cc(=O)[nH]3)nc(C)c2c1	91*	58*	x	29	87*
CCN(CCNC(=O)c1cccc(N2CCCC2=O)c1)c1ccccc1	52*	70*	x	-22	x
C[C@@H]1CN([C@@H](C)CO)C(=O)c2cc(N(C)C)ccc2O[C@@H](C)CCCCO[C@H]1CN(C)C(=O)Nc1cccc2ccccc12	x	x	9	10	17
CC1(C)COC(/C=C/c2ccc([N+](=O)[O-])cc2)=N1	62*	-66	x	-27	-10
C[C@@H]1CN([C@@H](C)CO)C(=O)Cc2cc(NC(=O)C3CCCCC3)ccc2O[C@H]1CN(C)C(=O)Nc1ccc(C(F)(F)F)cc1	x	x	-1	x	-11
CCc1csc(N2[C@H](C#N)[C@H](c3ccc(C4=CCCC4)cc3)[C@H]2CO)n1	x	x	9	11	-2
COc1ccc(S(=O)(=O)N(C)C[C@@H]2Oc3c(NS(C)(=O)=O)cccc3C(=O)N([C@@H](C)CO)C[C@@H]2C)cc1	x	x	-2	x	12
COc1ccc(-c2nc3ccccc3c(C(=O)Nc3ccc(S(=O)(=O)Nc4cc(C)on4)cc3)c2C)cc1	51*	19	x	x	x
